Assay outcomes as filed in PubChem.
The list is not random: actives were taken first. Their share in the collection is about 14%.
Pf growth 96h – inhibits malaria parasite growth, 96 h; AID 504834; P. falciparum luciferase reporter growth, 96 h; Potency, µM (doses to about 28.7 µM), hits mostly inhibitors; hit rate 6.9% among 320,000
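P. falciparum expressing integrated firefly luciferase, in erythrocytes at 2% hematocrit, 0.05% parasitemia, incubated with compounds 96 h at 37 C, 5% CO2. Growth inhibition read as loss of luminescence; two-generation exposure targets delayed-death apicoplast inhibitors.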
Giardia FBPA inh – blocks Giardia fructose-bisphosphate aldolase activity; A8B2U2; Potency, µM (doses to about 59.6 µM), hits mostly inhibitors; purified Giardia FBPA; hit rate 0.71% among 290,000; also: nearly all actives have a fitted effect of over 55% in size
Target sequence (A8B2U2 whole entry, looked up): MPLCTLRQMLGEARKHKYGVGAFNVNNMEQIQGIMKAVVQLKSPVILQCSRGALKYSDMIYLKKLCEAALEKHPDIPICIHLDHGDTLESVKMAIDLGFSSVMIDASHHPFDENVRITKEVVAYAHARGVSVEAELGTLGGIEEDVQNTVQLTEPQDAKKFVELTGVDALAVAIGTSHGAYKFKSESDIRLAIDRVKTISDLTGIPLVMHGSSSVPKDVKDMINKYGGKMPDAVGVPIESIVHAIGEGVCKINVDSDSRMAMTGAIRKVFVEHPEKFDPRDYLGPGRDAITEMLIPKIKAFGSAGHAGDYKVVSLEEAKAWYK
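40 nM FBPA preincubated 10 min at RT with compound (up to 57.5 uM final), then substrate plus GAPDH/TPI/NAD/arsenate coupling and diaphorase/resazurin added. Fluorescence read after 20 min at RT, 525/598 nm.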
Pf growth 48h – P. falciparum growth inhibition at 48 hours (one generation); P. falciparum luciferase growth in erythrocytes, 48 h; Potency, µM (top dose mostly 28.7 µM), most hits filed as inhibitors; hit rate 5.9% among 310,000
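Firefly luciferase activity from engineered P. falciparum reports growth; inhibitors lower the luminescent signal. Cultures contained 2% hematocrit erythrocytes at 0.1% final parasitemia.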
HCMV inh – blocks human cytomegalovirus replication; activity change, negative = inhibition, % at 57.5 µM; hit rate 4.5% among 410,000; HFF cells, HCMV-luciferase reporter, 72 h; stronger effect = lower value; in the data active = activity change below about -60%; inconclusive = no clear call, values can overlap the other calls; inactive = above about -39%
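Steps: HFFs plated, 16 h 37C; compounds added; HCMV-luciferase added to MOI 1 PFU/cell; 72 h 37C; OneGlo reagent, 5 min room temperature; luminescence read, normalized to controls.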
Sm TGR block – S. mansoni TGR enzyme inhibition. Q962Y6. purified TGR, DTNB reduction, TNB absorbance 405 nm. Potency, µM (doses to about 114 µM), most hits filed as inhibitors. hit rate 3% among 360,000. AID 485364; also: nearly all actives have a fitted effect of over 60% in size
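First, TGR (20 nM dispensed) and NADPH were mixed with compound. Second, a 15 min room-temperature incubation followed. Third, further NADPH and then DTNB were added to start the reaction. Finally, TNB absorbance was monitored kinetically.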
Numbers stand for hits; i = inactive; ? = inconclusive; nt = no result given; [ ] = another dose, or the depositor's remark. Unless noted, calls follow the shape of the dose curve; as a rule, active = well fitted curve in the direction sought with a large enough effect; inconclusive = small, poorly fitted or top-dose-only effect, or another doubt; inactive = no such curve, though single readings can be large; an effect the other way counts as inactive or inconclusive.

SMILES	Pf growth 96h	Giardia FBPA inh	Pf growth 48h	HCMV inh	Sm TGR block
C=CCc1cccc(/C=N/NC(=O)CCC(=O)Nc2ccc(F)cc2)c1O	?	i	i	-84	i
COc1cc(C(=O)O)ccc1OCc1ccncc1	i	i	i	i	i
CC[N+](C)(C)CC/C=C1/c2ccccc2Sc2ccc(Cl)cc21	1.7µM	i	3.7µM	i	i
COc1ccc2cc(C(c3nnnn3C(C)(C)C)N3CCc4ccccc4C3)c(=O)[nH]c2c1 (stereo unspecified)	?	i	?	nt	i
C=CCN(c1ccccc1)S(=O)(=O)c1ccc2[nH]cc(C(=O)NCCOC)c(=O)c2c1	4.65µM	i	?	i	i
CC(=O)N1CCn2c3c(c(=O)c4cc(C)ccc42)CCC31 (stereo unspecified)	nt	?	?	i	20µM
CCN(C(=O)Cc1cccs1)c1nnc(-c2cc(OC)c(OC)c(OC)c2)s1	i	i	5.22µM	i	i
CCOc1ccc(NC(=S)NCc2ccc3c(c2)OCO3)cc1	?	i	?	i	5.01µM
COc1ccccc1Oc1ccc(S(=O)(=O)N2CCCC2)cc1	i	i	i	i	i
O=C1OCC(O)=C1Cc1ccccc1	nt	nt	nt	i	nt
CCC(NC(=O)NC1=NCCS1)(C(F)(F)F)C(F)(F)F	0.21µM	i	i	i	i
COc1ccc(CCNC(=O)Cn2nnc(C(=O)Nc3cccc(C)c3C)c2N)cc1OC	1.9µM	nt	i	i	i
CN(C)c1ccc(/C=N/NC(=O)COc2ccccc2)cc1	i	i	i	i	i
COc1ccc(-c2cc(-c3nc4ccccn4c3NCc3ccccc3)ccc2OC)cc1	nt	nt	nt	-79	nt
Cc1ccc(-c2nc(CS(=O)(=O)CC(=O)NCCc3ccccc3)c(C)o2)cc1	nt	nt	nt	i	i
O=C(CNC(=O)c1ccc(Cl)cc1)NCCCn1ccnc1	?	i	10µM	i	i
Cc1ccc(-c2cc(C(=O)N(C)Cc3cnn(C)c3C)c3cc(Br)ccc3n2)cc1	?	i	9.28µM	i	i
CO[C@@]1(NC(=O)C2SC(=C(C(N)=O)C(=O)O)S2)C(=O)N2C(C(=O)O)=C(CSc3nnnn3C)CS[C@@H]21 (stereo partly specified)	i	nt	i	i	40µM
CCc1nc2ccc(C(=O)NCCCN3CCCC3=O)cn2c1N(CC)C(C)=O	nt	nt	nt	i	nt
C[C@H](NS(=O)(=O)c1ccc(Cl)cc1)C(=O)OCC(=O)NCCc1ccc(S(N)(=O)=O)cc1	nt	nt	nt	i	nt
CCOc1ccccc1NC(=O)/C=C/C(N)=O	i	i	nt	i	3.98µM
CCN1CCc2c(sc(NC(=O)c3cc4ccccc4cc3OC)c2C(N)=O)C1	?	nt	9.28µM	-113.4	i
CCC(C(=O)Nc1cc(C(=O)Nc2cc(C)ccn2)ccc1Cl)c1ccccc1 (stereo unspecified)	8.3µM	i	8.3µM	i	i
COc1ccc(S(=O)(=O)N2CCCC(C(=O)NCc3cccnc3)C2)cc1 (stereo unspecified)	i	i	i	i	i
CN1CCc2c(sc(NC(=O)c3cc4cc([N+](=O)[O-])ccc4s3)c2C(N)=O)C1	?	i	?	nt	i
SMILES	Pf growth 96h	Giardia FBPA inh	Pf growth 48h	HCMV inh	Sm TGR block
CCCCCCCCCCCC	nt	i	nt	nt	nt
CCn1cc(C(=O)N(C)CC(OC)OC)c(=O)c2cc(S(=O)(=O)N3CCOCC3)ccc21	6.57µM	nt	i	i	i
O=C(/C=C/c1ccc2c(c1)OCO2)c1ccc[nH]1	i	i	i	i	i
CNC(=O)c1c(NC(=O)c2ccco2)sc2c1CCCC2	i	nt	i	i	i
CCOC(=O)N1CCN(C(=O)CNC(=O)c2nn(-c3ccc(OC)cc3OC)c(=O)c3ccccc23)CC1	1.04µM	i	?	i	i
CC(=O)Nc1ccc(OCC(=O)N(CC(C)C)C2CCS(=O)(=O)C2)cc1 (stereo unspecified)	i[5.75 µM]	i	i	i	i
COc1cc(OC)c2c(-c3cccc(-c4ccc(C(C)=O)cc4)c3)cc(=O)oc2c1	nt	i	nt	nt	nt
O=c1cc(CN2CCCCC2)c2c(ccc3ccccc32)o1	nt	nt	nt	i	nt
O=C1C2=CC[C@@H]3C(=O)N(c4ccc(F)cc4F)C(=O)[C@H]3[C@H]2[C@H](O)[C@H]2O[C@H]12	nt	i[12.9 µM]	nt	nt	nt
COc1ccc2c(c1)O[C@@H](c1ccc3c(c1)OCO3)[C@H](OC(=O)Nc1ccc(OC(F)F)cc1)C2=O	nt	i	nt	nt	nt
